# Active and inactive are the calls of the source. The calls were made as follows: active = hit-call score of the fitted dose curve at least 0.9, where 1 is the maximum; inactive = score below 0.9.
# Read-out: Macrophage colony-stimulating factor (MCSF), CSF1 (gene 1435)
# Experiment: BSK_hDFCGF_MCSF: BioMAP Diversity Plus: hDFCGF Assay for Macrophage colony-stimulating factor (MCSF) Biomarker Activity (AID 2283060)
# Conditions: primary human foreskin fibroblasts; actives raise or lower the signal
# How it was run: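 M-CSF levels read by ELISA at 24 h post-dosing in human skin fibroblasts. Parallel cultures stained with SRB assessed cytotoxicity at the same time point; response fitted in both directions against the DMSO baseline.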
Structure (SMILES),outcome,AC50
Oc1ccccc1,inactive,–
COc1cc(C(=O)NC2CCN(C)CC2)ccc1Nc1ncc2c(n1)N(C1CCCC1)CC(F)(F)C(=O)N2C,–,14.9 µM (active)
C[C@]12CC[C@@H]3c4ccc(O)cc4CC[C@H]3[C@@H]1CCC2=O,inactive,–
CN(C)C(=O)C1(N2CCCCC2)CCN(CC[C@@]2(c3ccc(Cl)c(Cl)c3)CN(C(=O)c3ccccc3)CCO2)CC1,–,20.8 µM (active)
CN(C)c1ccc(C(=C2C=CC(=[N+](C)C)C=C2)c2ccc(N(C)C)cc2)cc1,–,1.77 µM (active)
O=C(O)Cn1c(=O)n(Cc2ccc(Br)cc2F)c(=O)c2ccc(Cl)cc21,inactive,–
CCCCCCCCOC(=O)c1cc(O)c(O)c(O)c1,–,27.8 µM (active)
O=C(OCCCCCCOC(=O)c1ccccc1)c1ccccc1,inactive,–
O=C(O)c1ccccc1C(=O)OCc1ccccc1,inactive,–
Cc1ccc2oc(CN(Cc3ccccc3)C(=O)Nc3c(F)cc(F)cc3F)c(-c3ccc(Cl)cc3)c2c1,inactive,–
Cc1oc2c(NC(=O)c3c(Cl)cccc3Cl)cccc2c1C(C)(C)O,inactive,–
c1ccc2n[nH]nc2c1,inactive,–
CC[C@@H]1C[C@H](N(Cc2cc(C(F)(F)F)cc(C(F)(F)F)c2)C(C)=O)c2cc(C(F)(F)F)ccc2N1C(=O)OC(C)C,inactive,–
CO[C@H]1/C=C/O[C@@]2(C)Oc3c(C)c(O)c4c(O)c(c(/C=N/N5CCN(C)CC5)c(O)c4c3C2=O)NC(=O)/C(C)=C\C=C\[C@H](C)[C@H](O)[C@@H](C)[C@@H](O)[C@@H](C)[C@H](OC(C)=O)[C@@H]1C,inactive,–
